Laboratory results from PubChem BioAssay.
Activity calls are given as the source filed them. Unless noted, no rule for the calls is given here.

Key:
[1] = test system: Wnt5a (protein binding on small-molecule microarray); assay: small molecules binding Wnt5a protein – biophysical, small-molecule microarray, 635/667 nm fluorescence, primary screen (AID 1142); conditions: 635 nm fluorescence, higher = more signal;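 also: fluorescence read at 667 nm with signal to noise per printed feature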
[2] = ATP-based viability of Huh7 replicon cells – cell-based, CellTiter-Glo luminescence, basal, 48 h, cytotoxicity control for HCV replication inhibitor project, primary screen (AID 1143); conditions: higher = more signal, called active from +8 up or from −8 down;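 also: Huh7 hepatoma cells carrying a hepatitis C replication reporter with no stimulus; test concentration not given here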
[3] = Pseudomonas biofilm growth suppression – PAO1 strain, BacTiter-Glo luminescence, LB-PBS, primary screen (AID 1144); conditions: P. aeruginosa PAO1 biofilm, 12 h, higher = more signal
[4] = basal CRE-LacZ reporter activity in PC12 – cell-based, unstimulated, primary screen (AID 1145); conditions: no forskolin, luminescence, 4.5 h, higher = more signal, called active from +8 up or from −8 down
[5] = forskolin-driven CRE-LacZ activity in PC12 – cell-based, CRE-LacZ reporter, forskolin-stimulated, primary screen (AID 1146); conditions: luminescence, 4.5 h, higher = more signal, called active from +8 up or from −8 down;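 also: PC12 cells with 6xCRE LacZ reporter stimulated by forskolin 10 µM; beta-galactosidase reporter signal reflecting CREB driven transcription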
[6] = molecular target: Streptavidin (Streptomyces avidinii) (UniProt P22629); assay: compounds binding control protein streptavidin – biophysical, small-molecule microarray, 635/667 nm fluorescence, artefact control for SMM compound annotation, primary screen (AID 1147); conditions: higher = more signal;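 also: signal reflects streptavidin binding to arrayed compounds as a control protein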
[7] = probe aInhba binding on compound microarray – biochemical, small-molecule microarray, 635/667 nm fluorescence, primary screen (AID 1148); conditions: higher = more signal;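 also: score merges 667nm spot fluorescence with signal-to-noise for antibody binding to printed compounds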
Torsin-1A (Homo sapiens) [8] = molecular target: Torsin-1A (Homo sapiens) (UniProt O14656); assay: TOR1A wild-type binding on microarray – cell lysate, small-molecule microarray, lysate, 635/667 nm, primary screen (AID 1149); conditions: COS7 hTOR1A-WT lysate, 635 nm fluorescence, higher = more signal
Torsin-1A (Homo sapiens) [9] = molecular target: Torsin-1A (Homo sapiens) (UniProt O14656); assay: torsin A mutant lysate binding on microarrays – cell lysate, small-molecule microarray, COS7 lysate, 635/667 nm fluorescence, primary screen (AID 1150); conditions: COS7 hTOR1A mutant lysate, 635 nm fluorescence, higher = more signal;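 also: score pools 667 nm emission and signal to noise measuring lysate protein binding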
[10] = test system: Sonic hedgehog protein (Shh); assay: Sonic hedgehog microarray binding compounds – biochemical, small-molecule microarray, 635/667 nm fluorescence, primary screen (AID 1151); conditions: 635 nm fluorescence, higher = more signal;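 also: Shh protein binding to compounds spotted on small-molecule microarray slides; score combines spot fluorescence intensity with signal-to-noise across triplicate slides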
[11] = optical density shifts of acrAB sulA E. coli – strain DRC41, OD650, 48 h, E. coli filamentation inducer project, primary screen (AID 1152); conditions: higher = more signal, called active from +8 up or from −8 down;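 also: E. coli MC1000 strain DRC41 lacking acrAB efflux pump and sulA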
[12] = probe aLefty1 binding on compound microarray – biochemical, small-molecule microarray, 635/667 nm fluorescence, primary screen (AID 1153); conditions: higher = more signal;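 also: score merges spot fluorescence with signal-to-noise ratio from the scanned slide images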
[13] = plasmodial surface anion channel blockers, osmotic lysis – cell-based, P. falciparum Indochina, OD700, 1 h, primary screen (AID 1154); conditions: P. falciparum Indochina infected RBC osmotic lysis, higher = more signal, called active from +8 up or from −8 down
[14] = plasmodial surface anion channel blockers, osmotic lysis – cell-based, P. falciparum Indochina, OD700, 2 h, primary screen (AID 1155);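 also: lysis reports solute entry through the parasite surface anion channel PSAC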; conditions: P. falciparum Indochina infected erythrocytes, higher = more signal, called active from +8 up or from −8 down
[15] = changes in parasitized red cell lysis, either direction – P. falciparum Indochina, OD700, 3 h, PSAC antagonist project, primary screen (AID 1156); conditions: P. falciparum-infected erythrocytes, osmotic lysis, higher = more signal, called active from +8 up or from −8 down
[16] = plasmodial surface anion channel blockers, osmotic lysis – cell-based, P. falciparum Indochina, OD700, 18 h, primary screen (AID 1157); conditions: P. falciparum Indochina infected erythrocytes, osmotic lysis OD700, 18 h; higher = more signal, called active from +8 up or from −8 down
[17] = S6 kinase pathway phospho-S6 level changes – cell-based, A549, cytoblot, luminescence, serum-stimulated, primary screen (AID 1158); conditions: 5 h, higher = more signal;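 also: serum-stimulated A549 lung adenocarcinoma cells; signal is phosphorylated S6 detected by cytoblot immunostaining with HRP secondary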
[18] = molecular target: NADPH oxidase 2 (Homo sapiens) (UniProt P04839); assay: compounds shifting NOX2 Amplex Red fluorescence – cell-based, HEK293-NOX2, PMA-stimulated, NOX inhibitor project, primary screen (AID 1159); conditions: 45 min, higher = more signal, called active from +8 up or from −8 down; also: test concentration not given here
[19] = molecular target: NADPH oxidase 4 (Homo sapiens) (UniProt Q9NPH5); assay: compounds shifting NOX4 Amplex Red fluorescence – cell-based, HEK293-NOX4, tetracycline-induced, NOX inhibitor project, primary screen (AID 1160); conditions: HEK293-NOX4, Amplex Red H2O2 fluorescence, 45 min; higher = more signal, called active from +8 up or from −8 down
[20] = molecular target: NADPH oxidase 5 (Homo sapiens) (UniProt Q96PH1); assay: compounds shifting NOX5 Amplex Red fluorescence – cell-based, HEK293-NOX5, NOX inhibitor project, primary screen (AID 1161); conditions: HEK293-NOX5, ionomycin, 45 min, higher = more signal
Chain of NADPH oxidase 5 (Homo sapiens) (Q96PH1 whole entry, looked up): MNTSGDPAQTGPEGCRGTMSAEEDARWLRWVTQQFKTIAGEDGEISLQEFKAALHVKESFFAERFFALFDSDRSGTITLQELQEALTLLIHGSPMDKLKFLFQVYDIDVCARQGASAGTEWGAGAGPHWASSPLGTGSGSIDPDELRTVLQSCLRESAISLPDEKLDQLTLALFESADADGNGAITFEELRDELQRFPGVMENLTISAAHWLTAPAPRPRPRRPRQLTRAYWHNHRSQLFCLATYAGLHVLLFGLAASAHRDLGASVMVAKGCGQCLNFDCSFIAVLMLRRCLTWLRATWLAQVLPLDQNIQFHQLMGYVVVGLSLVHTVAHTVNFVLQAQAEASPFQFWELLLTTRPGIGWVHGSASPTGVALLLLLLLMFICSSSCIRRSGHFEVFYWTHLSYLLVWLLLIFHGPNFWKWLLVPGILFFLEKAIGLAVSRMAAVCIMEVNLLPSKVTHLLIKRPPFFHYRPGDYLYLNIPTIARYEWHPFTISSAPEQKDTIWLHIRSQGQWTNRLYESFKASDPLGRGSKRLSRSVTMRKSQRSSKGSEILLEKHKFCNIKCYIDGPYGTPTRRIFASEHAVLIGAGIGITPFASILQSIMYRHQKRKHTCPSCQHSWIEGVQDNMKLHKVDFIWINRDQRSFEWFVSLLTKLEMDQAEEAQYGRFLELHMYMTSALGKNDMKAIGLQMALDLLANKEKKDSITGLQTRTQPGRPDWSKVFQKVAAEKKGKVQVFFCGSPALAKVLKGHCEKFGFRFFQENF

Chain of Streptavidin (Streptomyces avidinii) (P22629 whole entry, looked up): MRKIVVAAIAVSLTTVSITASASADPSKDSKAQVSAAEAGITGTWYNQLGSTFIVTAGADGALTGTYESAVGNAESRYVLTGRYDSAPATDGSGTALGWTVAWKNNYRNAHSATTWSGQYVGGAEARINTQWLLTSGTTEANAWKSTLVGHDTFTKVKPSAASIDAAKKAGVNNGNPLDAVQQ
Chain of Torsin-1A (Homo sapiens) (O14656 whole entry, looked up): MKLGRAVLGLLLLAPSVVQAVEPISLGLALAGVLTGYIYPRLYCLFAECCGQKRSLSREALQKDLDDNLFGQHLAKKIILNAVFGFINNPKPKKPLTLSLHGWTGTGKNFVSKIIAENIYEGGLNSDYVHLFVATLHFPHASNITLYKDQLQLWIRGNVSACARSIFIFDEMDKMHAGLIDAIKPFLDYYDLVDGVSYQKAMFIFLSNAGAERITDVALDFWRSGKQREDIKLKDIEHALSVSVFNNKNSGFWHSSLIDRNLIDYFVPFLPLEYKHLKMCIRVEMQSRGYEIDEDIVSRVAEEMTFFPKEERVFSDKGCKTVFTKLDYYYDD
Chain of NADPH oxidase 4 (Homo sapiens) (Q9NPH5 whole entry, looked up): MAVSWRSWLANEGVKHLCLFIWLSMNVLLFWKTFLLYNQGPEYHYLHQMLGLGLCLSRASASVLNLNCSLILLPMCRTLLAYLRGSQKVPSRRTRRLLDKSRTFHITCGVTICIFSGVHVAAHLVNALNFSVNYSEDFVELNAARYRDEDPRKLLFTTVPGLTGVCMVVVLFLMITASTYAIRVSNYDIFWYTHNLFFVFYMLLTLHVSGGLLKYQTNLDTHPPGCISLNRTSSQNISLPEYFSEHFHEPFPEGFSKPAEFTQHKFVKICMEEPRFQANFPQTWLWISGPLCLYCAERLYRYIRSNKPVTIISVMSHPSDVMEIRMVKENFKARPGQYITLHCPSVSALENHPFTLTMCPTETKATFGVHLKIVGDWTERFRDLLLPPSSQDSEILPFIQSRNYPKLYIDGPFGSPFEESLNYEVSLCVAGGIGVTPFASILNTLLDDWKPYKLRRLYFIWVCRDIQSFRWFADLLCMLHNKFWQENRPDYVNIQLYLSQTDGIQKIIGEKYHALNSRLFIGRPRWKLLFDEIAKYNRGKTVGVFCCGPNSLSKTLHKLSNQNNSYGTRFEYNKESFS
Chain of NADPH oxidase 2 (Homo sapiens) (P04839 whole entry, looked up): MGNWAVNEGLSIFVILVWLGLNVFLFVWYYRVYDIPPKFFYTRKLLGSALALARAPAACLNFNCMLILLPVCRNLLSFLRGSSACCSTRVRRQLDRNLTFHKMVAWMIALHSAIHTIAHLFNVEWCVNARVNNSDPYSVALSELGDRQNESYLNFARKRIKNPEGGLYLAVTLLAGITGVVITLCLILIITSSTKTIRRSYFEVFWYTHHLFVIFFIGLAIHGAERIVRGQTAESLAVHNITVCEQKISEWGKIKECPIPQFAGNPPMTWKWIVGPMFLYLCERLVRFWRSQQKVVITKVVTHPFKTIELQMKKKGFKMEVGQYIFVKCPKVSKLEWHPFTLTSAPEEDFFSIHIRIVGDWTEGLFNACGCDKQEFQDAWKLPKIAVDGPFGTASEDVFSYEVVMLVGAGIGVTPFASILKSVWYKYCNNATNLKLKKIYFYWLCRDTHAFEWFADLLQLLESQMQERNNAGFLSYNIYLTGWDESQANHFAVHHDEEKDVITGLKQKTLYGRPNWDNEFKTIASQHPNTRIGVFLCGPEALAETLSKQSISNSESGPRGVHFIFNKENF

| Structure (SMILES) | composite z-score [1] | z-score [2] | z-score [3] | z-score [4] | z-score [5] | composite z-score [6] | composite z-score [7] | composite z-score (Torsin-1A (Homo sapiens) [8]) | composite z-score (Torsin-1A (Homo sapiens) [9]) | composite z-score [10] | z-score [11] | composite z-score [12] | z-score [13] | z-score [14] | z-score [15] | z-score [16] | z-score [17] | z-score [18] | z-score [19] | z-score [20] |
| --- | --- | --- | --- | --- | --- | --- | --- | --- | --- | --- | --- | --- | --- | --- | --- | --- | --- | --- | --- | --- |
| C=CCC(OC(C)=O)[C@@H]1[C@@H](N(Cc2ccc(-c3cccc(C(F)(F)F)c3)o2)C(=O)c2cccc3ccccc23)c2cc(OCCCO)ccc2N1C(=O)c1ccc2ccccc2c1 (stereo not given in full) | -0.12 | -1.6 (inactive) | -0.924 (inactive) | -0.71 (inactive) | 0.942 (inactive) | -0.332 | -0.118 | -0.0205 | -0.0418 | 1.23 | -0.0766 (inactive) | 0.179 | 0.785 (inactive) | 0.434 (inactive) | 2.22 (inactive) | 0.286 (inactive) | 0.813 | -2.13 (inactive) | -1.74 (inactive) | -1.76 |
| CN(C)C(=O)[C@]1(Cc2ccccc2CN=[N+]=[N-])N=C(c2ccc(OCCCO)cc2)O[C@@H]1c1ccccc1N=[N+]=[N-] | 0.397 | -3.07 (inactive) | -0.406 (inactive) | -0.79 (inactive) | -0.969 (inactive) | 1.34 | 0.177 | 0.0095 | 0.25 | -0.946 | -0.174 (inactive) | 0.413 | 33.2 (active) | 30 (active) | 2.99 (inactive) | 9.81 (active) | -0.0847 | -1.25 (inactive) | 0.807 (inactive) | -0.474 |
| COc1ccc([Si](C)(C)[C@@H]2[C@@H](CCO)O[C@]3(C(=O)N(Cc4ccccc4)c4ccc(N5C(=O)c6ccccc6Oc6ccccc65)cc43)[C@H]2C)cc1 | -0.204 | -5.7 (inactive) | -0.332 (inactive) | 1.07 (inactive) | 1.07 (inactive) | -0.059 | -0.128 | -0.642 | -0.32 | 0.459 | 1.02 (inactive) | 0.0962 | 2.11 (inactive) | 1.37 (inactive) | 0.0898 (inactive) | 0.718 (inactive) | 0.656 | 0.212 (inactive) | 1.64 (inactive) | 2.23 |
| Cc1ccc(F)cc1S(=O)(=O)N[C@@H]1CCN(Cc2ccc3[nH]ccc3c2)C1 | -0.159 | -2.99 (inactive) | 1.17 (inactive) | -0.147 (inactive) | 0.49 (inactive) | 0.874 | -0.0403 | 0.247 | 0.608 | 0.711 | -5.9 (inactive) | -0.238 | 3.05 (inactive) | 0.843 (inactive) | 0.255 (inactive) | 0.673 (inactive) | -0.0977 | -0.163 (inactive) | -1.11 (inactive) | -1.96 |
| C=CC[C@]1(C(=O)OC)N=C(c2ccc(OCCCO)cc2)O[C@H]1c1ccccc1N=[N+]=[N-] | 1.2 | -3.62 (inactive) | -1.04 (inactive) | 0.171 (inactive) | -2.05 (inactive) | 0.126 | 0.707 | 0.662 | 1 | 1.68 | -0.908 (inactive) | 1.06 | 30.3 (active) | 26.5 (active) | 5.34 (inactive) | 4.92 (inactive) | 0.26 | -1.89 (inactive) | 0.988 (inactive) | -0.21 |
| CCCCN1CC=CC23O[C@@H]4C=CCOC(=O)[C@@H]4[C@H]2C(=O)N(CCO)[C@@H]3C1=O (stereo not given in full) | -0.477 | -0.238 (inactive) | 1.1 (inactive) | 0.0605 (inactive) | 0.113 (inactive) | -0.94 | 0.059 | 0.0805 | -0.243 | -0.858 | -0.492 (inactive) | 0.175 | -0.366 (inactive) | 0.574 (inactive) | 0.349 (inactive) | 0.381 (inactive) | -0.415 | 1.51 (inactive) | 1.08 (inactive) | 0.669 |
| CC(C)C[C@@H]1NC(=O)[C@H]2C[C@@H](C(=O)NCCCCCCNC(=O)CS)[C@@H](c3ccc(O)cc3)N2C1=O | 0.472 | 1.03 (inactive) | -1.02 (inactive) | -0.805 (inactive) | -0.732 (inactive) | -0.406 | -0.179 | 1 | 0.766 | 1.84 | 0.13 (inactive) | -0.0603 | 7.66 (inactive) | 0.64 (inactive) | 1.4 (inactive) | -0.0166 (inactive) | 0.795 | 1.64 (inactive) | 0.633 (inactive) | 0.755 |
| O=C(NCC(F)(F)F)[C@@H]1c2ccccc2C(=O)N(CC23CC4CC(CC(C4)C2)C3)[C@H]1c1ccc(CO)cc1 | 0.41 | -3.88 (inactive) | -2.52 (inactive) | -0.412 (inactive) | -1.46 (inactive) | -0.169 | 0.038 | 0.11 | 0.438 | 1.62 | 1.17 (inactive) | 0.0585 | 0.75 (inactive) | -0.399 (inactive) | -0.2 (inactive) | -0.264 (inactive) | 3.83 | 0.49 (inactive) | -0.0154 (inactive) | 0.19 |
